Source: PubChem
ClpP mod = qHTS Assay for Activators of ClpP; purified B. subtilis ClpP, FRET peptide cleavage, 20 min; Potency, µM (doses to about 57.5 µM), for the others: at the highest dose activity change, negative = active; actives 1.9% (n = 340,000); active = well fitted falling curve with a large enough effect; inconclusive = small, poorly fitted or top-dose-only effect; inactive = no such curve, though single readings can be large or run the other way; also: the source files actives as falling curves though it sought activators and does not explain the sign; nearly all actives have a fitted effect of over 65% in size
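ClpP 10 microg/mL final, pH 8 Tris/KCl buffer with BSA, glycerol, Tween-20; compound pinned in; FRET-FV substrate; RT 20 min; Ex320/Em430; ΔFRET vs ADEP 5.8 microM, DMSO, no enzyme.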
DT40 TDP1 CPT = growth inhibition of DT40 Tdp1-/-;hTDP1 cells with camptothecin (screen for TDP1 inhibitors); chicken DT40 Tdp1-/-;hTDP1 cells + 20 nM CPT, ATP luminescence, 48 h; Potency, µM (titrated, usually from 46.2 µM), without a hit: at the highest dose activity change, negative = growth inhibition, actives largely listed as inhibitors; actives 12% (n = 420,000); also: % is scaled to controls: 0 for no effect and ±100 for the full control effect; nearly all actives have a fitted effect of over 55% in size
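Cell growth measured by CellTiter-Glo luminescence after a minimum 48 h, 37 C compound exposure with 20 nM CPT in Tdp1-knockout DT40 cells stably expressing hTDP1, seeded 400/well; qHTS titration format.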
TDP1 inh = blocks human tyrosyl-DNA phosphodiesterase 1; Q9NUW8; recombinant TDP1, AlphaScreen DNA substrate cleavage; Potency, µM (highest dose often 130 µM), for the others: at the highest dose activity change, negative = inhibition, actives largely listed as inhibitors; actives 0.28% (n = 350,000); AID 485290; also: % is scaled to controls: 0 for no effect and ±100 for the full control effect; nearly all actives have a fitted effect of over 40% in size
Target sequence (Q9NUW8 whole entry, looked up): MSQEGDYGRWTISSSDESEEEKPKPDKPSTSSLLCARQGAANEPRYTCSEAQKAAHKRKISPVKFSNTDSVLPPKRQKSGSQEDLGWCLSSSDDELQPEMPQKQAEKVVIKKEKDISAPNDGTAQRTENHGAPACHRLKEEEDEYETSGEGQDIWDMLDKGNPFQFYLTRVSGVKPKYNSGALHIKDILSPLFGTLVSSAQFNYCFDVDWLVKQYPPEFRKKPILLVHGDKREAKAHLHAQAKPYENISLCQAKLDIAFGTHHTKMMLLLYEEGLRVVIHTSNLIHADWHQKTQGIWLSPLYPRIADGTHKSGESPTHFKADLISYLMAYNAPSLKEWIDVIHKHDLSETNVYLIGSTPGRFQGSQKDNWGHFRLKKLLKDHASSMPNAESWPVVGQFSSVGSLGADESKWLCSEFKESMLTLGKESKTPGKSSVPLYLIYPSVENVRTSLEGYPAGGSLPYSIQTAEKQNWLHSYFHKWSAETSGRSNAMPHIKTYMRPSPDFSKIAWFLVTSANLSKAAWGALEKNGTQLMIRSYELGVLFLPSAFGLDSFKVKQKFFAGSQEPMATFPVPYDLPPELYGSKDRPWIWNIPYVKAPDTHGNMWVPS
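Recombinant E. coli-expressed Tdp1 (1 nM) preincubated with compound 15 min at RT, then 5'-biotin/3'-phosphotyrosine-FITC DNA substrate (15 nM) added for 5 min. AlphaScreen beads (10 ug/ml) added, 10 min RT; tyrosine-FITC cleavage read as signal loss.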
DT40 TDP1 no CPT = qHTS for Inhibitors of human tyrosyl-DNA phosphodiesterase 1 (TDP1): qHTS in cells in absence of CPT; actives 15% (n = 420,000); Potency, µM (series often up to 46.2 µM), without a hit: at the top dose activity change, negative = growth inhibition, most hits filed as inhibitors; AID 686978, 2013; DT40 Tdp1-/- hTDP1 cells, no CPT, ATP luminescence, 48 h; also: % is scaled to controls: 0 for no effect and ±100 for the full control effect; nearly all actives have a fitted effect of over 55% in size
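Luminescent ATP content (CellTiter-Glo) served as the growth readout. Knockout chicken DT40 cells expressing human TDP1 were exposed to compounds without camptothecin for a minimum 48 hr at 37 °C.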
* hit, by the source's call; u = inconclusive; x = no result given; [ ] = dose if it differs, or a comment. Most compounds without a hit are left out; they make up all but 17% or so of the library. Unless noted, calls follow the shape of the dose curve; as a rule, active = well fitted curve in the direction sought with a large enough effect; inconclusive = small, poorly fitted or top-dose-only effect, or another doubt; inactive = no such curve, though single readings can be large; an effect the other way counts as inactive or inconclusive. Potency is read from the fitted curve at half-maximal effect.

SMILES	ClpP mod	DT40 TDP1 CPT	TDP1 inh	DT40 TDP1 no CPT
COc1ccc(NC(=O)CC2Sc3ncnn3C2=O)cc1 (stereo not drawn)	-0.1%	5.17µM*	-10.5%	11.6µM*
COc1ccc(-c2cc(C(=O)Nc3ccc(S(=O)(=O)Nc4onc(C)c4C)cc3)c3ccccc3n2)cc1	-5.7%	-4.9%	2.6%	-18.6%
CN(C)c1ccc(C(=O)N2CCCC(Cn3cc(C(=O)N4CCCC4)nn3)C2)cc1 (stereo not drawn)	x	0.9%	x	-11.2%
COc1cc2c(cc1OC)C(C)N(C(=O)Nc1cc(C)cc(C)c1)CC2 (stereo not drawn)	0.5%	3.26µM*	x	2.59µM*
COc1ccc(C)cc1NC(=O)NC1CCN(Cc2ccccc2)CC1	-1.1%	23.1µM*	7.8%	u
COc1ccc(C2=NS(=O)(=O)N(C)C(C(=O)N3CCC(C)CC3)=C2)cc1	-4.4%	u	x	u
CC1(Cc2cc(Cl)ccc2C(F)(F)F)C(=O)Nc2c(Cl)cccc21 (stereo not drawn)	0.8%	u	x	13µM*
COc1ccc(Cl)cc1NC(=O)CSC1=Nc2ccccc2C2=NC(CC(=O)NCc3ccc4c(c3)OCO4)C(=O)N12 (stereo not drawn)	-8.8%	u	0.0%	u
CC(=O)Oc1ccc2ccc3ccc(C(C)=O)cc3c2c1	x	u	x	18.4µM*
CCOc1ccccc1Oc1ncnc2c1oc1ccccc12	-1.3%	13µM*	1.5%	20.6µM*
O=C(c1ccco1)N1CCC2(CC1)CCN(c1ccccn1)CC2	x	-14.2%	x	u
CCOc1ccc(CN2C(=O)C(=O)c3cccc(C)c32)cc1OC	1.4%	u	-5.1%	1.64µM*
COc1cc(-c2c(-c3cc(OC)c(OC)c(OC)c3)noc2C)ccc1F	0.6%	0.092µM*	x	0.0073µM*
N#Cc1ccccc1NC(=O)CC1c2ccccc2Oc2ccccc21	-1.1%	2.06µM*	2.7%	1.84µM*
CSCC[C@@H](C(=O)NCCCCCCCCCCC(=O)N1CCN(C(=O)OC(C)(C)C)CC1)n1cc(CCO)nn1	-0.6%	20.6µM*	x	14.6µM*
O=C(O)CC1c2ccccc2CCN1C(=O)Nc1cc(Cl)ccc1Cl (stereo not drawn)	4.5%	20.6µM*	8.8%	20.6µM*
CCNC(=O)C1CCCN(C(=O)c2ccc(C(F)(F)F)cc2)CC1 (stereo not drawn)	2.3%	-6.1%	x	-6.8%
O=[N+]([O-])c1ccc(-c2nc3ccc([N+](=O)[O-])cc3[nH]2)cc1	1.2%	13µM*	4.0%	9.2µM*
Cc1ccc(-c2c3c(=O)n(C)c(=O)n(C)c3cn2N2CCOCC2)cc1	-10.4%	u	5.2%	u
COc1cc(-c2cc(C)c3c(OC)ccc(OC)c3n2)cc2c1OCCN(C(=O)CCn1ccc(C)n1)C2	x	13.4%[9.04 µM]	x	u
CS(=O)(=O)c1ccc(C(=O)OCC(=O)N2CCc3ccccc32)cc1[N+](=O)[O-]	-2.7%	3.55µM*	0.5%	3.98µM*
CCCOC(=O)CSC1=C(C#N)C(c2ccc3c(c2)OCO3)CC(=O)N1 (stereo not drawn)	2.2%	18.4µM*	1.0%	23.1µM*
Cn1nc(-c2ccc(Cl)cc2)c2cc(C(=O)N3CCOCC3)sc21	-9.8%	u	1.3%	20.6µM*
COc1ccc(N2CCN(C(=O)c3nn(-c4ccc(C)cc4)c(=O)n(C)c3=O)CC2)cc1	-7.3%	u	3.0%	u
Cc1ccc(CNC(=O)CCCCCNC(=O)N2CCn3c2nc2ccccc23)cc1	-0.3%	18.4µM*	-0.4%	u
SMILES	ClpP mod	DT40 TDP1 CPT	TDP1 inh	DT40 TDP1 no CPT
N#Cc1cc(C(=O)c2cc(Cl)ccc2O)cn(-c2ccccc2)c1=O	29.6%	18.6%	2.8%	1.0%
COc1ccc(OC)c(/C=C/c2ccnc3ccccc23)c1	u	3.66µM*	x	4.61µM*
Cc1cccc(N2CCN(C(=O)N3CCCCC3)CC2)c1C	x	26.0%	2.6%	-21.7%
N#Cc1nc(N2CCCCC2)nc(N2CCOCC2)n1	0.4%	13µM*	4.3%	16.4µM*
CCc1ccc2nc(N(Cc3cccnc3)C(=O)Cc3ccccc3)sc2c1	-4.9%	u	7.8%	u
COc1ccccc1NC(=O)c1cc(-c2ccc(OC)c(OC)c2)nc2ccccc12	x	16.4µM*	x	9.2µM*
CCCN(C(=O)Cn1nc(Cc2cccnc2)c2ccccc2c1=O)c1ccc(C(C)C)cc1	-1.8%	23.1µM*	9.0%	25.9µM*
COc1cc(CN2C[C@@H](CO)O[C@@H](n3cnc4c(NCC(C)C)ncnc43)C2)cc(OC)c1OC	1.9%	-0.6%	x	2.2%
CC1(C)O[C@H]2[C@@H](O1)[C@@H](C(=O)Nc1ccc(F)c(F)c1)O[C@@H]1OC(C)(C)O[C@@H]12	3.0%	-1.6%	5.1%	-8.0%
COCc1cc(C)nc2sc3c(c12)NC(c1ccc(O)cc1)N(c1ccc(C)cc1)C3=O (stereo not drawn)	-15.2%	18.4µM*	-2.3%	18.4µM*
COC(=O)CC1[C@@]2(C)C[C@@]34OC5(C)OC6(CC[C@@]7(C)C(c8ccoc8)OC(=O)C(C(C)=O)C7[C@]6(O5)C(O)[C@@]3(O)C2O)[C@]14C (stereo partly drawn)	x	-10.0%	10.9%[56.1 µM]	1.6%
Cc1ccc(S(=O)(=O)Nc2nc3ccccc3nc2NCC2CCCO2)cc1C (stereo not drawn)	3.2%	20.6µM*	2.8%	u
CCCN1CCN(C(=O)C2CCN(S(=O)(=O)c3c(C)noc3/C=C/c3ccc(C)cc3)CC2)CC1	-5.9%	20.6µM*	7.7%	20.6µM*
COc1ccc(S(=O)(=O)N2CCOC2CNC(=O)C(=O)NCCc2ccccc2OC)cc1 (stereo not drawn)	-0.8%	-28.1%	x	-28.8%
Cc1ccc2nc(NCc3ccccc3Cl)c3nnnn3c2c1	u	u	5.0%	10.3µM*
CCN(Cc1ccccc1)C(=O)c1cc(-c2ccc(OC)c(OC)c2)nc2ccccc12	-29.5%	u	4.9%	u
CCc1c(C)nc2c(-c3ccccc3)c[nH]n2c1=O	x	u	4.2%	u
CC(Nc1nc(-c2ccc(F)cc2)cs1)c1nc2cc(C(F)(F)F)ccc2n1CCOCCO (stereo not drawn)	0.8%	u	x	u
CCOC(=O)CSc1nc2c(sc3cccc(F)c32)c(=O)n1Cc1ccc(OC)cc1	-0.6%	-0.8%	1.5%	-12.9%
O=C(Nc1nnc(-c2ccco2)s1)C1CC1	31.6µM*	3.8%	-2.0%	-2.9%
COc1ccc(Cn2cc(C(=O)c3ccc(C)c(C)c3)c(=O)c3ccccc32)cc1	-1.9%	u	1.2%	16.4µM*
